In PubChem BioAssay AID651871 (Sanford-Burnham Center for Chemical Genomics, 2012):

The compounds below were run on HL-1 (assay: protection of cardiomyocytes from stress damage, SAR follow-up, cell-based, panel, H9c2 and HL-1, ATP luminescence, set 2 (AID 651871;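 further: cells exposed to stressor for 2 h before ATP readout; reference of the scale not given here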)). Conditions: H9c2/HL-1 cardiomyocytes, 2-deoxyglucose stress, with 2-deoxyglucose, run 13, at 79 µM (top of the series).
With `COc1ccc2c(c1OC)C(=O)N1c3ccccc3C(=O)N(Cc3cccc(Cl)c3Cl)C21` (stereo not drawn) the activity (protection/inhibition) was -9.86%.
`COc1ccc2nc(-c3cc(OC)c(OC)c(OC)c3)cc(C(=O)NCC(=O)Nc3ccc(C(C)=O)cc3)c2c1` showed an activity (protection/inhibition) of 55.5%.
`CCOC(=O)c1cccc(NC(=O)CNC(=O)c2cc(-c3cc(OC)c(OC)c(OC)c3)nc3ccccc23)c1` gave an activity (protection/inhibition) of 66.6%.
